{"source": "ChEMBL document CHEMBL3988442", "about": "“University of Dundee, Small-Polar-MMV Screening Library” (2021)", "note": "Among all 68,000 compounds or so, about 25 (0.04%) showed an effect of 50% or more. The sample as a whole holds a higher share of strong results than the screen did."}
{"target": "T1, Methionyl-tRNA synthetase, putative (Leishmania donovani (strain BPK282A1)) (UniProt E9BF75)", "T1 sequence (whole entry)": "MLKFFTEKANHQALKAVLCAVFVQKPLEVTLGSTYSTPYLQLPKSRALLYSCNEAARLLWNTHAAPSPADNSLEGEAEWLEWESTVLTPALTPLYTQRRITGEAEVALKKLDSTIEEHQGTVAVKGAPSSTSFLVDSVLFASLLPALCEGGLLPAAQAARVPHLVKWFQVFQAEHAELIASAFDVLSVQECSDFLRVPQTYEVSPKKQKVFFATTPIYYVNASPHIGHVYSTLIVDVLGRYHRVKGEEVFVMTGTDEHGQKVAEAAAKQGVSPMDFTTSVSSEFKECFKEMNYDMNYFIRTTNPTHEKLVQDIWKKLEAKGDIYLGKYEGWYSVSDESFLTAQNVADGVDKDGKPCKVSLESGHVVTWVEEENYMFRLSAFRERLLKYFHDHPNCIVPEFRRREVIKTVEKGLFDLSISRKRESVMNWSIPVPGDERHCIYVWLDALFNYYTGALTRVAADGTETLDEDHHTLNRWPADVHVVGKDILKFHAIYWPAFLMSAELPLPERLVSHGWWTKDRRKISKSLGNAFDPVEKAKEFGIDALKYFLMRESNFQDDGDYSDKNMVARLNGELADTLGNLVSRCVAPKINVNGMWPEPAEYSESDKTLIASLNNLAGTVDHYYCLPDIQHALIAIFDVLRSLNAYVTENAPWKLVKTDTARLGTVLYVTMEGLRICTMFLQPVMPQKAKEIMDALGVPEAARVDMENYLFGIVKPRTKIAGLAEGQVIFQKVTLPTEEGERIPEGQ", "experiment": "Leishmania donovani Methionine tRNA synthetase (LdMetRS):v6. Primary screen assay", "format": "functional", "set-up": "conc 80 nM, time 150 minutes", "units": {"inhibition": "%"}}
{"smiles": "Cc1nc(CC(=O)N2c3ccccc3OCC2C)cs1", "note": "(stereo not drawn)", "inhibition": 6.21}
{"smiles": "O=C(N1CCCC(n2cncn2)C1)C1(c2ccc(Cl)cc2)CCC1", "note": "(stereo not drawn)", "inhibition": 15.4}
{"smiles": "CC(C)c1nnc(NCCS(C)(=O)=O)s1", "inhibition": 1.24}
{"smiles": "O=C(N[C@@H]1CN(Cc2cccs2)[C@@H]2CCCO[C@@H]21)c1cscn1", "inhibition": 11.8}
{"smiles": "CN(C)CCN1C[C@@H]2CN(S(=O)(=O)c3ccccc3)C[C@@H]2C1=O", "inhibition": 17.1}
{"smiles": "COCc1cc(N2CCc3onc(-c4cccc(OC)c4)c3C2)ncn1", "inhibition": 12.5}
{"smiles": "Cc1cccc(CN2CC[C@H]3CO[C@H](CNC(=O)N(C)C)[C@H]3C2)c1", "inhibition": 3.76}
{"smiles": "Cc1nc(CN2C(=O)C[C@@H]3[C@@H]2CCN3S(=O)(=O)C2CC2)cs1", "inhibition": 11.7}
{"smiles": "Cc1occc1C(=O)N1C[C@@H]2OCCN(c3ncccn3)[C@@H]2C1", "inhibition": 9.59}
{"smiles": "CNc1cc(-c2ccccc2CN)c2cc[nH]c2n1", "inhibition": 23.4}
{"smiles": "CCS(=O)(=O)CCNC(=O)[C@@]12CNC[C@@H]1CN(C1CCCC1)C2", "inhibition": 6.92}
{"smiles": "c1ccc(CN2C[C@H]3CC[C@@H]2CN(Cc2nnc(C4CC4)o2)C3)cc1", "inhibition": 12.8}
{"smiles": "Cc1cnn(CCNCc2c(C)nn(Cc3ccccc3)c2C)c1", "inhibition": 9.32}
{"smiles": "CCS(=O)(=O)N1CC[C@H]2O[C@H](c3nc(C)no3)CC[C@H]21", "inhibition": 21}
{"smiles": "Cn1ccnc1CN1C[C@H]2CN(S(C)(=O)=O)CCN2C1=O", "inhibition": 12}
{"smiles": "CS(=O)(=O)NC[C@]12COC[C@H]1CN(Cc1ccc3c(c1)OCO3)C2", "inhibition": 15.2}
{"smiles": "c1csc(CN2C[C@@H](n3cccn3)[C@H]3OCCC[C@H]32)c1", "inhibition": 10.1}
{"smiles": "C=C1C(C)(C)[C@H]2CC[C@]1(C(=O)N1CCC(Cn3cc(CO)nn3)CC1)C2", "inhibition": 11.7}
{"smiles": "CC(=O)N1CCN(c2ccc3ccc(C(=O)NC4CCCC4)cn23)CC1", "inhibition": 52.9}
{"smiles": "Cc1cccc(C(=O)N2C[C@@H]3[C@H](CC(=O)NC(C)C)[C@@H]3C2)n1", "inhibition": 6.67}
{"smiles": "COc1cc(CN2CCN(CC3CC3)[C@@H]3CS(=O)(=O)C[C@@H]32)cc(OC)c1", "inhibition": 7.26}
{"smiles": "CC1COc2ccccc2N1C(=O)c1cscn1", "note": "(stereo not drawn)", "inhibition": 12.4}
{"smiles": "Cc1nc(CN2C[C@@H]3CCCO[C@@H]3[C@H](NC(=O)CC3CC3)C2)cs1", "inhibition": 12.6}
{"smiles": "CNC(=O)CC1COCCN1C(=O)C1(c2ccc(Cl)cc2)CCC1", "note": "(stereo not drawn)", "inhibition": 7.45}
{"smiles": "Cn1cc(CN2C[C@@H](N3CCCC3=O)[C@H]3OCCC[C@H]32)cn1", "inhibition": 6.57}
{"smiles": "Cc1cnn(CCNCc2c(C)nn(CCO)c2C)c1", "inhibition": 105}
{"smiles": "CCN1C[C@H]2C3(CCN(C(C)=O)CC3)CC[C@@]2(C(=O)N(C)C)C1", "inhibition": 1.68}
{"smiles": "CN(C)CCN1CC[C@H]2[C@@H]1CCN2Cc1ccc2c(c1)OCO2", "inhibition": 5.56}
{"smiles": "O=S(=O)(NCCSc1nncn1C1CC1)c1ccccc1", "inhibition": 3.73}
{"smiles": "CC1CCN(c2ccc(C(=O)N3CCCC3c3ccc[nH]3)cn2)CC1", "note": "(stereo not drawn)", "inhibition": 78.5}
{"smiles": "COCCN1C[C@H]2CC[C@@H]1CN(C(=O)CCn1cc(Cl)cn1)C2", "inhibition": 9.25}
{"smiles": "O=C1N(Cc2ccccc2)C[C@H]2CN(Cc3ccccc3Cl)CCN12", "inhibition": 12.1}
{"smiles": "N#Cc1cccc(C(=O)N2CC[C@H]3[C@H]2CCN3CC2CCOCC2)c1", "inhibition": 9.34}
{"smiles": "O=C(NCC1CC1)[C@H]1CC[C@@H]2[C@@H](CCN2Cc2ccoc2)O1", "inhibition": 10.8}
{"smiles": "CSc1ncccc1C(=O)N1C[C@H]2CC[C@@H]1CN(C(=O)N(C)C)C2", "inhibition": 16.9}
{"smiles": "Cc1noc([C@@H]2CC[C@@H]3[C@@H](CCN3S(=O)(=O)c3ccccc3)O2)n1", "inhibition": 21.6}
{"smiles": "Cc1ccc(S(=O)(=O)N2C[C@H]3C[C@H](NC(=O)c4ccn(C)n4)[C@H]3C2)cc1", "inhibition": 11.3}
{"smiles": "Cc1cc(C)n(C2=NC(NCCC(C)C)c3c(sc4c3CCCC4)N2)n1", "note": "(stereo not drawn)", "inhibition": 16.4}
{"smiles": "NC(=O)N1CC[C@H]2CO[C@H](CNC(=O)c3ccnnc3)[C@H]2C1", "inhibition": 15}
{"smiles": "O=C(CCn1cc(Cl)cn1)N1C[C@@H]2CC[C@H](C1)N(Cc1ccccn1)C2", "inhibition": 15.8}
{"smiles": "CCN(CC)S(=O)(=O)CCNc1nnc(C(C)C)s1", "inhibition": -0.621}
{"smiles": "Cc1ccc(-c2ncc(CNc3cnccc3CO)s2)cc1", "inhibition": 1.86}
{"smiles": "CO[C@H]1CN(Cc2ccccc2F)[C@@H]2CCCO[C@H]12", "inhibition": 10.8}
{"smiles": "CS(=O)(=O)N1C[C@@H]2COC[C@]2(C(=O)NCCc2cccs2)C1", "inhibition": 3.36}
{"smiles": "O=C(NC1CC1)[C@H]1C[C@@H]2CCN(Cc3ccc4c(c3)OCO4)C[C@@H]2O1", "inhibition": 1.31}
{"smiles": "CCc1[nH]c2c(CNc3cncc(C(=O)OC)n3)cc(C)cc2c1C", "inhibition": 123}
{"smiles": "CC1=N[C@@]2(CC[C@@H]3CN(Cc4ccccc4C)C[C@@H]32)C(=O)N1CC1CC1", "inhibition": 6.09}
{"smiles": "CN(C)CCNC(=O)c1ccc2ccc(N(C)CC3CC3)n2c1", "inhibition": 25.3}
{"smiles": "Cc1cnccc1CN(C)C(=O)c1ccc(Cn2cnnn2)cc1", "inhibition": 2.48}
{"smiles": "Cc1ccc(N2CCO[C@H]3CN(C(=O)c4cccc(C)n4)C[C@H]32)nn1", "inhibition": 5.75}
{"smiles": "CCN1C[C@H]2[C@@H](C1)N(S(=O)(=O)c1ccccc1F)CC[C@H]2OC", "inhibition": 18.4}
{"smiles": "O=C(c1cc(F)cc(Cl)c1)N1CCN(CCO)[C@@H]2CS(=O)(=O)C[C@@H]21", "inhibition": 3.31}
{"smiles": "O=C(NCCc1ccccn1)[C@@]12CCO[C@@H]1CCN(c1ncccn1)C2", "inhibition": 18.5}
{"smiles": "Cc1ccccc1C(=O)N1C[C@@H]2CCN(c3cccnc3)C[C@@H]2C1", "inhibition": 10.5}
{"smiles": "Cc1ocnc1C(=O)N1CCN(Cc2ccccc2)[C@@H]2CS(=O)(=O)C[C@@H]21", "inhibition": 11.8}
{"smiles": "COCCCN1C(=O)CC[C@H]2CN(c3cnc4ccccc4n3)CC[C@H]21", "inhibition": -5.03}
{"smiles": "c1coc(CN2CCO[C@H]3[C@H](OCC4CC4)CC[C@@H]32)c1", "inhibition": 13.7}
{"smiles": "Cc1cncc(C(=O)N2C[C@H]3CCC[C@@]3(COc3ccccn3)C2)c1", "inhibition": 8.5}
{"smiles": "O=C1[C@H]2CN(S(=O)(=O)c3ccccc3)C[C@H]2CN1Cc1cccnc1", "inhibition": 4.19}
{"smiles": "CS(=O)(=O)NC[C@]12COC[C@H]1CN(CCc1ccccc1)C2", "inhibition": 13.1}
{"smiles": "COc1cccc(NC(=O)N2CC[C@@H]3CN(C)S(=O)(=O)[C@@H]3CC2)c1", "inhibition": -1.1}
{"smiles": "O=C1NC[C@]2(CC[C@@H](C(=O)N3CCC(O)CC3)CC2)Oc2ccccc21", "inhibition": 17.4}
{"smiles": "Cc1ccc(CN2CC[C@H]3CO[C@H](CN(C)C)[C@H]3C2)o1", "inhibition": 15.1}
{"smiles": "CC(C)CCNc1nnc(C(C)C)s1", "inhibition": 80.1}
{"smiles": "O=C(c1ccsc1)N1C[C@H](N2CCOCC2)[C@@H]2OCCC[C@@H]21", "inhibition": 13.9}
{"smiles": "CC(C)c1nc(N2CCC(N3CCCCCC3)CC2)c2cnn(C)c2n1", "inhibition": 56.4}
{"smiles": "CS(=O)(=O)NC[C@H]1OC[C@H]2CN(Cc3ccsc3)CC[C@H]21", "inhibition": 17.8}
{"smiles": "O=C1OCCN1CC(=O)N1C[C@H]2CC[C@@H]1CN(C(=O)c1ccccc1)C2", "inhibition": 10.6}
{"smiles": "Cc1cccc(N2CC[C@@H]3[C@@H](CO[C@H]3CNC(=O)c3ccco3)C2)n1", "inhibition": 13.1}
{"smiles": "O=S(=O)(CCSc1nccn1C1CC1)c1ccccc1", "inhibition": -9.32}
{"smiles": "Cc1cccnc1NC(=O)NCc1ccc(N2CCNC(=O)C2)cc1", "inhibition": 50.6}
{"smiles": "Cc1oncc1C(=O)N1CC[C@H]2[C@@H]1CCC(=O)N2c1cccnc1", "inhibition": 17.6}
{"smiles": "CCN1Cc2nc(OC)c(CNC(=O)C3CCS(=O)(=O)CC3)cc2C1=O", "inhibition": -0.86}
{"smiles": "COCCN1C(=O)CC[C@@H]2[C@H]1CCN2C(=O)C1CCOCC1", "inhibition": 7.27}
{"smiles": "N#Cc1ccccc1CN1C[C@H]2CC[C@@H]1CN(C(=O)c1cccnc1)C2", "inhibition": 15.4}
{"smiles": "Cc1nnc(NC(=O)NCc2ccc(N3CCNC(=O)C3)cc2)s1", "inhibition": 9.92}
{"smiles": "CN(C)C(=O)[C@@H]1CCO[C@@H]2CCN(CCOCc3ccccc3)C[C@H]21", "inhibition": 1.54}
{"smiles": "CC(C)c1nc(N2CCC(N3CCSCC3)CC2)c2cnn(C)c2n1", "inhibition": 12.3}
{"smiles": "O=C(NC1CC1)N1C[C@@H]2CCN(C(=O)c3cscn3)[C@@H]2C1", "inhibition": 0.546}
{"smiles": "Cc1nc([C@H]2C[C@@H]3CCN(C(=O)c4ccnnc4)C[C@H]3O2)sc1C", "inhibition": 17}
{"smiles": "COc1cc(N2CC[C@@H]3O[C@@H](C(=O)NCCN(C)C)C[C@@H]32)ncn1", "inhibition": 4.66}
{"smiles": "Cc1nc(CN2C[C@@H]3CN(C(=O)c4ccnnc4)C[C@@H]3C2=O)cs1", "inhibition": 13.1}
{"smiles": "Cc1nc(COC[C@@H]2CC[C@H]3[C@H](CCN3S(C)(=O)=O)O2)cs1", "inhibition": 15.2}
{"smiles": "CNc1ccnc(N2C[C@@H]3CC[C@H](C2)N(CCOC)C3=O)n1", "inhibition": -4.82}
{"smiles": "CCCN1C[C@H]2CC[C@@H]1CN(C(=O)c1ccc(N(C)CCO)cc1)C2", "inhibition": 12.9}
{"smiles": "CC(C)N1CCN(c2ccc3ccc(C(=O)NC4CCCC4)cn23)CC1", "inhibition": 30.2}
{"smiles": "c1cc2c(cc1CN1CC[C@H]3[C@H]1CCN3CC1CC1)OCO2", "inhibition": 5}
{"smiles": "OCCCN(CCn1cncn1)c1ccccc1", "inhibition": 8.36}
